A selection: hits, their analogues and other compounds. The true share with any hit is near 2.3%.
EBNA-1 inh: blocks EBNA-1 binding to DNA | EBNA-1 DNA binding, fluorescence polarization | inhibition, % at 14.8 µM | AID 1950 | 0.34% of 300,000 active; in the data active means inhibition above about 28%
MsrA act: activators of bovine methionine sulfoxide reductase A | activation, % at 10.6 µM | 0.3% of 360,000 active | purified bovine MsrA, absorbance read-out | AID 602163; in the data active means activation above about 7.5%;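 further: 0% = vehicle and 100% = reference activator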
MsrA inhibitor: inhibits bovine methionine sulfoxide reductase A; AID 651718; purified bovine MsrA, absorbance read-out; 0.75% of 360,000 active; inhibition, % at 15.5 µM; in the data active means inhibition above about 4.5%;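 further: 0% = vehicle wells with enzyme and 100% = reference inhibitor wells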
PP1 counter: PP1-alpha (human) inhibition in PP5 counter-screen. P62136. purified PP1alpha, OMFP fluorescence. inhibition, % at 6.7 µM. 0.9% of 320,000 active. AID 2235;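 active means inhibition above the mean inhibition of all tested compounds plus 3 SD, computed separately for each screening campaign, cut at about 15% in these data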
Target sequence (P62136 whole entry, looked up): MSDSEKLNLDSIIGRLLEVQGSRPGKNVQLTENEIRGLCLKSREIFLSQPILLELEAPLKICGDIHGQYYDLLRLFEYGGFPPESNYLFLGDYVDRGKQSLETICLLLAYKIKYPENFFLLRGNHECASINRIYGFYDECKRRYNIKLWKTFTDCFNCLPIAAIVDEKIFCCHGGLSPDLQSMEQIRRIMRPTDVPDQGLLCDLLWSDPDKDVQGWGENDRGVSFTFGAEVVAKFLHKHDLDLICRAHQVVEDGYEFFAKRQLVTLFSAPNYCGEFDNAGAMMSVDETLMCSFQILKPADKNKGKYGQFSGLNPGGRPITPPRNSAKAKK
PP5 primary: PP5 (human) phosphatase inhibition; P53041; purified PP5c, OMFP substrate fluorescence; inhibition, % at 6.7 µM; 0.18% of 320,000 active;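 active means inhibition above the campaign's mean inhibition across all tested compounds plus 3 SD, cut at about 9.5% in these data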;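 further: 0% = DMSO only and 100% = 100 µM cantharidin control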
ZTA counter: blocks Epstein-Barr virus ZTA, an EBNA-1 counter-screen. P03206. ZTA-DNA binding, fluorescence polarization. inhibition, % at 11 µM. 0.15% of 320,000 active. AID 2234; in the data active means inhibition above about 33%
Target sequence (P03206 whole entry, looked up): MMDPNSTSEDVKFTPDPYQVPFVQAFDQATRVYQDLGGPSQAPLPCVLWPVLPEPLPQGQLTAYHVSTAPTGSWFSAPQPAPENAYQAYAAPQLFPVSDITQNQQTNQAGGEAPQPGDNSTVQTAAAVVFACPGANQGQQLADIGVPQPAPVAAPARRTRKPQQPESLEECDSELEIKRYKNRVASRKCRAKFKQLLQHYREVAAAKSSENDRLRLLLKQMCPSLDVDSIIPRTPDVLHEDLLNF
EBNA-1 confirm: EBNA-1 (EBV) inhibition, confirmation; 35% of 830 active; shares compounds with EBNA-1 inh; inhibition, % at 14.8 µM; Recombinant EBNA-1 DBD, Cy5-DNA fluorescence polarization;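 active means mean inhibition across replicates above a set limit taken from the earlier primary screen, cut at about 28% in these data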;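 further: plate controls were EBNA-1 protein with DMSO for no effect and wells lacking EBNA-1 for full effect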
ZTA DNA inh trip: ZTA (EBV) inhibition, triplicate counter-screen | 830 tested, under 10 active | AID 2328 | Zta-ZRE DNA binding, Cy5 fluorescence polarization | shares compounds with EBNA-1 inh | inhibition, % at 11.1 µM;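 active means mean inhibition over triplicates above a set limit taken from the primary EBNA-1 screen, cut at about 37% in these data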;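 further: purified full length Zta protein with Cy5 labeled ZRE DNA probe; 0% = Zta with DMSO and 100% = wells lacking Zta protein; inhibitors lower polarization by freeing the labeled DNA probe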
Numbers without * were called inactive; nt = no result shown.

SMILES	EBNA-1 inh	MsrA act	MsrA inhibitor	PP1 counter	PP5 primary	ZTA counter	EBNA-1 confirm	ZTA DNA inh trip
O=C(NCc1ccc(F)cc1F)[C@@H]1CCCN1C(=O)[C@@H]1CCCN1C(=O)c1cccs1	nt	-3.1	0.1	nt	nt	nt	nt	nt
CCC(=O)N(C)C[C@@H]1Oc2ncc(Br)cc2C(=O)N([C@@H](C)CO)C[C@H]1C	nt	-3.2	-0.7	nt	nt	nt	nt	nt
CCOc1ccc(-n2nnc3c(=O)n(CC(=O)c4ccccc4)cnc32)cc1	29.6*	-1.2	1.0	-0.9	-1.7	14.0	12.8	11.6
Cc1ccc(C(=O)CSc2nnc(-c3c[nH]c4ccccc34)o2)cc1	28.9*	-2.6	1.3	4.0	1.5	-1.3	-7.8	-1.3
O=C(Nc1ccc(Oc2ccccc2)cc1)C1CCN(c2ncccn2)CC1	39.3*	-0.7	-0.3	0.3	-0.5	11.2	-0.6	4.6
Cc1ccc(C(=O)Nc2ccccc2Cl)cc1	8.1	-6.9	-1.4	-4.0	-0.5	19.3	nt	nt
N#C/C(=C\C=C\c1ccccc1)C(=O)NCc1ccco1	-16.9	-5.5	4.0	3.0	0.0	-11.9	nt	nt
Cc1cc(NC(=O)CSc2nc(-c3ccc(F)cc3)cs2)no1	43.7*	-3.2	-0.9	1.4	1.5	-3.1	13.4	3.8
CCCCC(=O)Nc1c2c(nn1-c1cccc(C)c1C)CS(=O)(=O)C2	-0.4	-0.8	0.4	0.5	1.5	3.5	nt	nt
COc1ccc(OC)c2[nH]c(C(=O)N/N=C/c3ccccc3O)cc12	-13.5	-1.5	3.5	1.0	2.4	-6.7	nt	nt
O=C(CSc1nnc(SCc2ccc(Cl)cc2)s1)N/N=C/c1c(Cl)cccc1Cl	35.3*	-1.4	-0.1	-1.4	2.5	-15.0	-0.4	-6.3
CCOC(=O)Cc1c(C)nc2c(-c3cccc(Br)c3)cnn2c1C	-3.0	1.4	0.7	2.0	0.8	-2.6	nt	nt
CSc1ccc(S(=O)(=O)Nc2ccc3c(c2)OCCO3)cc1	0.4	-1.0	-0.9	-0.8	-0.6	4.4	nt	nt
O=C(Nc1cc(Cl)cc(Cl)c1)c1ccc(Cn2c(=O)[nH]c3ccsc3c2=O)cc1	35.8*	-2.1	nt	8.2	0.2	-2.2	29.4*	-4.9
Cc1cc(C)c2c(-n3cccc3)c(C(=O)NNS(=O)(=O)c3ccc(Cl)cc3)sc2n1	29.5*	-0.3	0.1	3.8	2.6	2.6	1.7	0.7
COc1ccc(CNS(=O)(=O)NCc2ccc(C)cc2)cc1	55.6*	-2.6	0.9	-3.2	0.4	7.5	11.5	-11.9
CC1(c2cccc(Br)c2)NC(=O)NC1=O (stereo unspecified)	7.9	0.2	-1.3	-4.0	-0.1	-5.8	nt	nt
C=CCn1c(=NC(=O)C2COc3ccccc3O2)sc2cc(S(N)(=O)=O)ccc21 (stereo unspecified)	31.5*	-5.0	-0.9	-1.1	2.0	7.8	10.8	-9.6
COC(=O)C1=C(C)NC2=C(C(=O)c3ccccc32)C1c1cccc(OC)c1 (stereo unspecified)	27.9*	2.7	0.3	7.9	-0.7	-5.2	37.7*	4.4
CN(C)/C=N/c1nc2nccc(-c3ccc(F)cc3)n2n1	2.0	-2.6	1.6	-0.2	-0.9	-3.5	nt	nt
Cc1ccc(-n2cccc2/C=C2/C(=N)N3C(=NC2=O)SN=C3S(C)(=O)=O)cc1Cl	32.4*	-5.6	1.4	6.9	6.6	14.9	14.6	6.2
Cc1ccccc1-c1nsc(SCC(=O)Nc2ccc3c(c2)OCO3)n1	31.3*	0.3	-0.3	2.3	2.0	10.4	17.9	14.3
CC(C)(C)c1ccc(/C=C2\SC(=O)N(CCNC(=O)c3cccc(S(=O)(=O)N4CCOCC4)c3)C2=O)cc1	-9.0	-3.8	nt	9.8	2.8	2.8	nt	nt
COc1cc(/C=C(\CC(=O)O)c2nc3ccccc3s2)cc(OC)c1O	-1.5	-5.0	3.8	3.8	-0.5	-15.6	nt	nt
COc1ccc(C(=O)N/C(=C\c2cn(S(=O)(=O)N(C)C)c3ccccc23)C(=O)NCCN2CCOCC2)cc1OC	1.0	-1.0	0.3	-1.4	-1.3	-3.8	nt	nt
SMILES	EBNA-1 inh	MsrA act	MsrA inhibitor	PP1 counter	PP5 primary	ZTA counter	EBNA-1 confirm	ZTA DNA inh trip
CCCCOc1ccc(C(=O)Nn2c(-c3cccs3)nc3ccccc3c2=O)cc1	95.3*	-4.8	1.4	-1.8	4.3	3.4	40.9*	0.3
COc1cc(NC(=O)c2ccc(C)c([N+](=O)[O-])c2)ccc1NC(=O)c1ccco1	51.0*	nt	nt	-2.3	1.2	-11.6	14.3	-6.2
COc1ccc(CN(C)CC(=O)N2CCc3ccccc3C2)cc1	1.3	5.4	2.1	1.2	3.9	-5.5	nt	nt
COc1ccc(Cn2cccc(NC(=O)Nc3cccc(C#N)c3)c2=O)cc1	105.7*	-9.7	0.9	1.4	-1.0	24.4	117.3*	1.2
O=C(Cn1c(=O)n(Cc2ccco2)c(=O)c2c3c(sc21)CCCCC3)Nc1ccccc1	-8.4	-8.9	0.2	7.6	5.5	10.0	nt	nt
Cc1cc(N2C(=O)C(O)=C(C(=O)c3ccco3)C2c2ccc([N+](=O)[O-])cc2)no1 (stereo unspecified)	-0.4	-12.3	2.3	3.8	3.5	13.3	nt	nt
COc1ccc(OC)c(NC(=O)CS(=O)(=O)Cc2nc(-c3ccccc3C)oc2C)c1	56.8*	-2.3	-0.3	5.8	-1.2	1.0	-12.4	-2.2
CN1C(=O)CC(C(=O)Nc2ccccc2F)SC1=Nc1ccc2c(c1)OCO2 (stereo unspecified)	28.0*	0.6	-1.9	2.8	1.2	-1.6	50.0*	3.7
COc1ccc(N2CCN(Cc3nc(-c4ccccc4)no3)CC2)cc1	-1.2	-1.8	-0.2	0.5	0.0	-5.8	nt	nt
COC(=O)C1CSC(C(=O)OC)N1C(=O)Nc1ccccc1 (stereo unspecified)	55.1*	-9.7	-1.4	3.4	-0.9	7.9	-9.9	-3.3
CN1C(=O)N(C)C2(c3ccccc3)Nn3c(s/c(=C/c4ccco4)c3=O)=NC12c1ccccc1 (stereo unspecified)	44.7*	-10.9	1.6	0.1	-0.4	-2.9	77.1*	9.5
CCC(C)NC(=O)c1ccc([N+](=O)[O-])c(Cl)c1 (stereo unspecified)	27.5*	-4.3	0.9	-4.7	-1.1	-5.9	-4.5	-2.9
N#C/C(=C\c1cn(Cc2ccccc2F)c2ccccc12)C(=O)NCc1ccco1	62.2*	-0.5	-0.3	-4.3	0.7	6.1	57.4*	-5.7
CCCC1S/C(=N/N=C/c2cccs2)NC1=O (stereo unspecified)	-11.1	-5.6	3.4	-4.0	2.3	-9.4	nt	nt
Cc1ccc(-c2csc3ncnc(SCC(=O)Nc4nnc(C)s4)c23)cc1	38.5*	-1.9	-0.8	7.1	-0.3	-4.7	17.4	-1.5
CS(=O)(=O)c1ccc(-c2cccc(NC(=O)c3ccc(Br)o3)c2)nn1	37.5*	-7.2	-0.1	2.3	1.8	-1.3	28.1*	-6.6
